Compound activity as filed in PubChem.
In the library only some 1.6% were active in any assay of this set; here they are far more common.
KCNQ2 enhance: potentiators of rat KCNQ2 potassium channel. Potassium voltage-gated channel subfamily KQT member 2 (Rattus norvegicus), O88943. AID 2239, 2010. hit rate 0.54% among 310,000. B-score at 10 µM. CHO-K1 KCNQ2, FluxOR thallium flux fluorescence; active compounds read high;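 active means fluorescence ratio B-score at least 3 SD of library B-scores, with initial fluorescence B-score within 3 of them, cut at about 5.3 in these data; same plate scores as AID 2156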;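 further: B-score of peak minus minimum over baseline fluorescence ratio after K+ and Tl+ stimulus; positive B-score means potentiation of KCNQ2 with more thallium influx and brighter signal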
KCNQ2 block: rat KCNQ2 potassium channel inhibitors, primary screen, cell-based, CHO-K1, FluxOR thallium flux, B-score | Potassium voltage-gated channel subfamily KQT member 2 (Rattus norvegicus), O88943 | 20 min; active compounds read low | B-score at 10 µM | hit rate 1.1% among 310,000 | AID 2156, 2009;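 active means fluorescence ratio B-score at most minus 3 library SDs, with starting brightness B-score within 2 library SDs, cut at about -5.5 in these data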
Starred values were filed as active, the others as inactive; i = inactive; · = not tested or not shown.

SMILES	KCNQ2 enhance	KCNQ2 block
O=C(OCC(=O)N1CCCC1=O)c1ccc(Cl)cc1[N+](=O)[O-]	·	i
Nc1cccnc1Oc1ccc(F)cc1	0.08	i
O=C(COC(=O)c1ncc(Cl)c(Cl)c1Cl)Nc1ccc(Cl)cn1	1.4	i
CCN(Cc1nc(-c2ccc(OC)c(OC)c2)no1)C(=O)c1ccoc1C	1.24	i
O=C(CCNS(=O)(=O)c1ccccc1C(F)(F)F)N1CCN(S(=O)(=O)c2cccc(F)c2)CC1	2.36	i
COCc1nnc(NC(=O)c2ccccc2Oc2ccccc2)s1	-6.14	-6.14*
CCOc1ccc(CCNC(=O)COC(=O)c2nc(Cl)ccc2Cl)cc1OCC	·	i
CC(=O)N(CCC1(c2ccc(C)cc2)CCOC(C(C)C)C1)Cc1ccco1 (stereo not given)	-6.01	-6.01*
COc1ccc(C(=O)/C=C/c2cccs2)c(OC(=O)N2CCOCC2)c1	0.23	i
Nc1nnc(CSCc2cccc(Br)c2)s1	1.91	i
C=CCN1C(=S)CC(c2ccccc2)=Nc2ccccc21	-6.73	-6.73*
Cc1cc(/C=C2\SC(=S)NC2=O)cc(C)c1O	0.89	i
O=C(Oc1c(-c2ccccc2)oc2ccccc2c1=O)c1ccccc1	·	i
Cc1ccc2cc(C(c3nnnn3C3CCCC3)N3CCN(c4ccc(F)cc4)CC3)c(=O)[nH]c2c1 (stereo not given)	·	i
O=c1c2ccccc2nc(SCc2ccccc2Cl)n1Cc1ccccc1	·	i
CC1=CC(C)C(/C=N/N=C(N)N)C(C)C1 (stereo not given)	0.9	i
COC(=O)[C@H](CC(C)C)NCc1cccc(CN[C@@H](CC(C)C)C(=O)OC)c1	·	i
COCC(=O)Nc1ccc(C)c(Cl)c1	2.11	i
COC(=O)c1ccc(N2CCN(C)CC2)c(NC(=O)c2cccnc2)c1	0.53	i
Cc1cccc2cc(C(c3nnnn3Cc3ccccc3)N3CCN(c4ccccc4)CC3)c(=O)[nH]c12 (stereo not given)	-9.04	-9.04*
O=C(COc1c(Br)cc(Br)c2cccnc12)N1CCCCC1	4.59	i
Cc1cc(C)nc(SC2CCCCC2NS(=O)(=O)c2ccccc2)n1 (stereo not given)	0.33	i
C=CCN1CCN(C(=O)c2cc3c(s2)CCCC3)CC1	·	i
CCOc1ccccc1NC(=O)c1cccc2ccccc12	-5.55	-5.55*
CC1CCCC/C1=N/Nc1ccc([N+](=O)[O-])cc1[N+](=O)[O-] (stereo not given)	0.38	i
SMILES	KCNQ2 enhance	KCNQ2 block
CCc1ccc(Nc2n[n+](-c3ccccc3)c(-c3c(Cl)cccc3Cl)s2)cc1	·	i
CC(C)=CC(=O)Nc1ccc(OCc2ccccc2)cc1	7.6*	i
CC(/C=C1\SC(=S)N(NS(=O)(=O)c2ccc(C)cc2)C1=O)=C\c1ccccc1	21.4*	i
Cc1ccc(S(=O)(=O)N2CCC(=O)N(C(COCc3cccc(C)c3)Cc3ccccc3)CC2)cc1 (stereo not given)	-6.45	-6.45*
CCCC(=O)N1c2ccccc2C(=C2SC(C(=O)OC)=C(C(=O)OC)S2)C(=S)C1(C)C	-7.94	-7.94*
CCOc1ccc(C2=NNC(c3cccs3)=Nc3ccc(OC)cc32)cc1	-5.62	-5.62*
OC(CCN1CCOCC1)(c1ccc(Cl)cc1)C1CCCCC1 (stereo not given)	-5.83	-5.83*
CCO/C(C)=N/n1c2nc3ccccc3nc2c2c(=O)n(CC(C)C)c(C)nc21	-5.61	-5.61*
O=C(COC(=O)c1ccccc1Nc1ccccc1)Nc1ccccc1	5.81*	i
O=C(O)CC(NC(=O)CC(c1ccccc1)c1ccccc1)c1cccc([N+](=O)[O-])c1 (stereo not given)	0.01	i
O=[N+]([O-])c1cc2c(cc1C=Nc1ccccc1)OCO2	·	i
O=c1c2ccccc2nc(-c2ccccc2)n1O	0.66	i
CCOC(=O)C1=C(C)NC(SCC(=O)OC)=C(C#N)C1c1ccc(C(=O)OC)cc1 (stereo not given)	·	i
Cc1ccc([N+](=O)[O-])cc1NC(=O)c1cccnc1	·	i
Cc1ccc(NS(=O)(=O)c2cc(Br)cnc2N)c(Cl)c1	0.02	i
Cn1c(CC(=O)Nc2ccc(F)cc2)c(Sc2ccccc2)c2ccccc21	·	i
